# Experimental data: the supplement of paper PMC4723716
# System: Plasmodium falciparum NF54 gametocytes
# Assay: viability index relative to DMSO control (fraction); higher = less gametocyte killing
# Conditions: 12.5 µM, incubation time: 72 h
# Procedure, shortened: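 The viability index was calculated as the gametocyte particle count over the plate mean of solvent-only wells. For this, P. falciparum NF54 gametocytes of every stage (I–V) were held with compound at 12.5 µM for 72 hr at 37°C under low oxygen in 384-well plates. MitoTracker Red CMXRos staining for 20 min was followed by transfer of 5 µl into 40 µl of 500 nM dye in serum-free medium, with three fields imaged after 30 min.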
# [1] = gametocyte stage: Stage I viability index
# [2] = gametocyte stage: Stage II viability index
# [3] = gametocyte stage: Stage III viability index
# [4] = gametocyte stage: Stage IV viability index
# [5] = gametocyte stage: Stage V viability index
smiles,measurement,setting,value
CCOc1ccc(-c2nc(NC(=O)c3cccc(S(C)(=O)=O)c3)sc2C)cc1,viability index,[1],0.956
same,viability index,[2],0.686
same,viability index,[3],1.1
same,viability index,[4],0.857
same,viability index,[5],0.857
CCOC(=O)C1(Cc2ccccc2)CCN(Cc2cccc(OC)c2O)CC1,viability index,[1],0.0586
same,viability index,[2],0.0716
same,viability index,[3],0.404
same,viability index,[4],0.522
same,viability index,[5],0.649
Cc1ccc(C)c(-c2csc(Nc3ccc(C)c(C)c3)n2)c1,viability index,[1],0.856
same,viability index,[2],0.815
same,viability index,[3],0.82
same,viability index,[4],0.639
same,viability index,[5],0.558
O=C(Nc1cccc(-c2nc3ccccc3[nH]2)c1)c1cccc(NC(=O)c2ccco2)c1,viability index,[1],0.424
same,viability index,[2],0.771
same,viability index,[3],1.01
same,viability index,[4],0.857
same,viability index,[5],0.868
c1ccc(C2=Nc3ccccc3N=C(c3ccccc3)c3ccccc32)cc1,viability index,[1],0.0839
same,viability index,[2],0.0541
same,viability index,[3],0.0543
same,viability index,[4],0.123
same,viability index,[5],0.0909
CCOc1ccccc1CNC(=O)C1c2ccccc2C(=O)N(CC(C)C)C1c1cccs1 (stereo not given),viability index,[1],0.579
same,viability index,[2],0.549
same,viability index,[3],0.795
same,viability index,[4],0.793
same,viability index,[5],1.08
CCN(CC)CCn1c(=N)n(CC(O)c2ccc(Cl)c(Cl)c2)c2ccccc21 (stereo not given),viability index,[1],0.00552
same,viability index,[2],0.057
same,viability index,[3],0.0608
same,viability index,[4],0.0851
same,viability index,[5],0.121
FC(F)(F)c1cccc(CNC2CCN(CCc3ccccc3)CC2)c1,viability index,[1],0.0431
same,viability index,[2],0.464
same,viability index,[3],0.856
same,viability index,[4],0.83
same,viability index,[5],0.802
Cn1c(=O)c2cc(C(=O)NCCCN3CCCCCC3)sc2c2ccccc21,viability index,[1],1.01
same,viability index,[2],0.857
same,viability index,[3],0.926
same,viability index,[4],0.957
same,viability index,[5],0.725
CCN(CC)CCCNc1ccnc2cc3ccccc3cc12,viability index,[1],0.0594
same,viability index,[2],0.485
same,viability index,[3],0.972
same,viability index,[4],0.946
same,viability index,[5],1.1
CCOC(=O)c1c(C)n(-c2ccccc2)c2ccc(OC(=O)c3cc(OC)c(OC)c(OC)c3)cc12,viability index,[1],1.05
same,viability index,[2],0.724
same,viability index,[3],0.947
same,viability index,[4],0.987
same,viability index,[5],1.05
Cc1nc2ccccc2c(O)c1CC=C(Cl)Cl,viability index,[1],0.814
same,viability index,[2],0.962
same,viability index,[3],0.897
same,viability index,[4],0.87
same,viability index,[5],1.06
Cc1cc(C)cc(Nc2cc(C)nc3nc(C(F)(F)F)nn23)c1,viability index,[1],1.02
same,viability index,[2],1.07
same,viability index,[3],1.18
same,viability index,[4],0.869
same,viability index,[5],0.835
CCOC(=O)c1cnc2c(C)cc(C)cc2c1Nc1ccc(OC)c(OC)c1,viability index,[1],1.09
same,viability index,[2],0.998
same,viability index,[3],1.19
same,viability index,[4],0.845
same,viability index,[5],0.978
Cc1ccc(N2C3c4ccccc4N(S(=O)(=O)c4ccc(C)cc4)C2c2ccccc2N3S(=O)(=O)c2ccc(C)cc2)cc1,viability index,[1],0.687
same,viability index,[2],0.77
same,viability index,[3],0.928
same,viability index,[4],0.93
same,viability index,[5],0.978
COCCN(C(=O)Cc1cccs1)C(C(=O)NCc1ccc(OC)cc1)c1ccc(C(C)C)cc1 (stereo not given),viability index,[1],0.846
same,viability index,[2],0.801
same,viability index,[3],1.18
same,viability index,[4],1.11
same,viability index,[5],0.967
CCOC(=O)C1CCN(C(=O)CN2C(=O)c3ccccc3C2c2c[nH]c3ccccc23)CC1 (stereo not given),viability index,[1],1.39
same,viability index,[2],0.924
same,viability index,[3],1.14
same,viability index,[4],1.13
same,viability index,[5],1.18
CC(NCc1ccccc1)c1cc(Cl)ccc1O (stereo not given),viability index,[1],0.0221
same,viability index,[2],0.121
same,viability index,[3],0.44
same,viability index,[4],0.574
same,viability index,[5],0.923
CCOC(=O)C1=CN(C)C=C(C(=O)OCC)C1c1cc(Br)c(OCC)c(OC)c1,viability index,[1],0.042
same,viability index,[2],0.0216
same,viability index,[3],0.0421
same,viability index,[4],0.161
same,viability index,[5],0.117
C[n+]1c2ccccc2nc2ccc(NCCO)cc21,viability index,[1],0.0398
same,viability index,[2],0.302
same,viability index,[3],0.595
same,viability index,[4],0.824
same,viability index,[5],1.03
CCOc1ccc(Nc2ccnc3cc(Cl)ccc23)cc1,viability index,[1],0.0699
same,viability index,[2],0.411
same,viability index,[3],0.852
same,viability index,[4],0.728
same,viability index,[5],0.558
COc1ccc(C(=O)C(CCC(CNC(C)(C)C)C(=O)c2ccc(OC)cc2)CNC(C)(C)C)cc1 (stereo not given),viability index,[1],0.811
same,viability index,[2],0.698
same,viability index,[3],0.548
same,viability index,[4],0.418
same,viability index,[5],0.117
Cc1ccc2c(C)nc(Nc3nc(C)cc(-c4ccccc4)n3)nc2c1,viability index,[1],0.169
same,viability index,[2],0.3
same,viability index,[3],0.318
same,viability index,[4],0.231
same,viability index,[5],0.0519
c1ccc2cc3c(Nc4ccc(N5CCOCC5)cc4)ccnc3cc2c1,viability index,[1],0.0685
same,viability index,[2],0.499
same,viability index,[3],0.779
same,viability index,[4],1.02
same,viability index,[5],1.19
CCOc1cccc(C(=O)Nc2ccc(-c3nc4ccccc4[nH]3)cc2)c1,viability index,[1],0.0751
same,viability index,[2],0.574
same,viability index,[3],1.1
same,viability index,[4],0.894
same,viability index,[5],0.637
Cc1sc(NC(=O)c2ccco2)c(C(c2cccnc2)N2CCC(Cc3ccccc3)CC2)c1C (stereo not given),viability index,[1],0.00962
same,viability index,[2],0.0408
same,viability index,[3],0.261
same,viability index,[4],0.418
same,viability index,[5],0.351
Oc1c(C(Nc2ccccn2)c2cccc(Oc3ccccc3)c2)ccc2cccnc12 (stereo not given),viability index,[1],1.06
same,viability index,[2],0.975
same,viability index,[3],1.04
same,viability index,[4],0.994
same,viability index,[5],0.675
CCN(CC)S(=O)(=O)c1ccc(-c2csc(Nc3ccc(C)c(C)c3)n2)cc1,viability index,[1],0.544
same,viability index,[2],0.506
same,viability index,[3],0.532
same,viability index,[4],0.733
same,viability index,[5],0.352
FC(F)(F)c1cccc(Nc2nc3ccccc3nc2Nc2cccc(C(F)(F)F)c2)c1,viability index,[1],0.0175
same,viability index,[2],0.0233
same,viability index,[3],0.0149
same,viability index,[4],0.00633
same,viability index,[5],0.0649
CCCCOC(=O)c1ccc(Nc2cc(C)nc3ccc(OC)cc23)cc1,viability index,[1],0.0647
same,viability index,[2],0.156
same,viability index,[3],0.545
same,viability index,[4],0.411
same,viability index,[5],0.325
